Holding throughout (assay): DAPPL (digital affinity profiling via proximity ligation, sequencing); 10 mM Tris-HCl pH 7.5, 50 mM NaCl, 1 mM DTT, 4% glycerol, room temperature, 30 min; GST-TFs on glutathione beads, 16-mer random dsDNA library, 0.1% formaldehyde crosslink after washing; high values mean tight binding
One assay has as its target T1, FLI1 (Homo sapiens, UniProt Q01543 1-452).
T1 sequence: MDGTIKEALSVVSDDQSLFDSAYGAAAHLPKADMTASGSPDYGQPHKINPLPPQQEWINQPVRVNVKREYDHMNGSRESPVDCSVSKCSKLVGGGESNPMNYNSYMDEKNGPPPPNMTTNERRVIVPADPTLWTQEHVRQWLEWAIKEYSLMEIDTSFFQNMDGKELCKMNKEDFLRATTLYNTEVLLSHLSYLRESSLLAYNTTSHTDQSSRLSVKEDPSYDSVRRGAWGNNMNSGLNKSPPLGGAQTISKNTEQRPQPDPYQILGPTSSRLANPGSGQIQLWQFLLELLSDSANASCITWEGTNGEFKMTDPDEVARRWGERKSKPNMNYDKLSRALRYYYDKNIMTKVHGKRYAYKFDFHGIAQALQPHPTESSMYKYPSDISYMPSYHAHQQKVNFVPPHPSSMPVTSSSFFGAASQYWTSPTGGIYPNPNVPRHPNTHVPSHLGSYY
The conditions noted are these: protein: recombinant; tags: N-terminal GST; dsDNA, one strand shown. In a few lines: (§1)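 Sequencing on an Illumina NextSeq500 followed washing, crosslinking with 0.1% formaldehyde, proximity ligation (BsaI/T4 ligase, 1 h, 37 °C) and PCR amplification of pools that had been incubated for 30 min at room temperature with 200 nmole of a random double-stranded 16-mer DNA library in Tris/NaCl/DTT/glycerol buffer. Each pool held DNA-barcoded human transcription factors, expressed in yeast as GST fusions and captured on glutathione beads, plus a tag-only sample. Binding signal is a hexamer's read frequency for a factor divided by its frequency in the tag-only sample.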

The target of another assay is T2, ELK1 (Homo sapiens, UniProt P19419 1-428).
T2 sequence: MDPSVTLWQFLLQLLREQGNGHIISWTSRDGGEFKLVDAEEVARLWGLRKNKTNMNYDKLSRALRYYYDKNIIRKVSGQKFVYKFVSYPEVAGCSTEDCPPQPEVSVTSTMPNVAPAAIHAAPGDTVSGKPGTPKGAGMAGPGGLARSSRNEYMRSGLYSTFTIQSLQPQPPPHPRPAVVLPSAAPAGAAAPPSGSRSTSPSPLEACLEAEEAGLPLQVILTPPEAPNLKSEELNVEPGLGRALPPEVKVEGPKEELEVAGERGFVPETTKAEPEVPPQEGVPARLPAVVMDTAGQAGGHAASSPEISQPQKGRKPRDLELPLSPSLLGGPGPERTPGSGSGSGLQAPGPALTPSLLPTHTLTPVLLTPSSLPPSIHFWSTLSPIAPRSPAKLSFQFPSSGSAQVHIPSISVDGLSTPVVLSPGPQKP
The conditions noted are these: protein: recombinant; tags: N-terminal GST; dsDNA, one strand shown. In a few lines:
as §1

A further assay has as its target T3, GABPA (Homo sapiens, UniProt Q06546 1-454).
T3 sequence: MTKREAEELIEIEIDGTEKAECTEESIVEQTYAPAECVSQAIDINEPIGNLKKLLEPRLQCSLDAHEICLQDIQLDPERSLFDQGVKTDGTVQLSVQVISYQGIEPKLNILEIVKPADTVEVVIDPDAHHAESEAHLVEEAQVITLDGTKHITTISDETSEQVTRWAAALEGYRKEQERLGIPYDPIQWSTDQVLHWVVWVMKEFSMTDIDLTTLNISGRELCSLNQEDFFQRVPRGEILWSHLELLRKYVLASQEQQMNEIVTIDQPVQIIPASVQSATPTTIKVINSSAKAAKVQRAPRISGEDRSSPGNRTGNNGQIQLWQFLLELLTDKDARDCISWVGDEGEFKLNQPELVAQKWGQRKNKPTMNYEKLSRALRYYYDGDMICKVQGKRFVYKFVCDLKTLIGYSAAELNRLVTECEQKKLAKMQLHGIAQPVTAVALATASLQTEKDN
The conditions noted are these: protein: recombinant; tags: N-terminal GST; dsDNA, one strand shown. In a few lines: as §1

In the next assay the target is T4, ERG (Homo sapiens, UniProt P11308 1-479).
T4 sequence: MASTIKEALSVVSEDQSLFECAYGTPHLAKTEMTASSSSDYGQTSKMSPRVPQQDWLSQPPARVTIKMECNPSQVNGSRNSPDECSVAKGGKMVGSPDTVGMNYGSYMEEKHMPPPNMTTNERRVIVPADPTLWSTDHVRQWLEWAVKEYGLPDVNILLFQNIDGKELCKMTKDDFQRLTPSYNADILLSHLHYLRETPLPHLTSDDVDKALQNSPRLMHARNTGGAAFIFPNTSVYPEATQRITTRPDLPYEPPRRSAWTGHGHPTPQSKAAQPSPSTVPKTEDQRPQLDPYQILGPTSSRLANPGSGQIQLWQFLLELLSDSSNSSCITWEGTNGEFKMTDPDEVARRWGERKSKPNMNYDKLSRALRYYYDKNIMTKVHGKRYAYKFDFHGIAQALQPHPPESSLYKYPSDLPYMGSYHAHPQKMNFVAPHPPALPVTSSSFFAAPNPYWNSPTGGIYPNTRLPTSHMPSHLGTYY
To be noted: protein: recombinant; tags: N-terminal GST; dsDNA, one strand shown. Put shortly:
as §1

The target in a further assay is ELF1 (Homo sapiens, UniProt P32519 1-619). The conditions noted are these: protein: recombinant; tags: N-terminal GST; dsDNA, one strand shown. In a few lines: as §1
A further assay addresses T5, EHF (Homo sapiens, UniProt Q9NZC4 1-300).
T5 sequence: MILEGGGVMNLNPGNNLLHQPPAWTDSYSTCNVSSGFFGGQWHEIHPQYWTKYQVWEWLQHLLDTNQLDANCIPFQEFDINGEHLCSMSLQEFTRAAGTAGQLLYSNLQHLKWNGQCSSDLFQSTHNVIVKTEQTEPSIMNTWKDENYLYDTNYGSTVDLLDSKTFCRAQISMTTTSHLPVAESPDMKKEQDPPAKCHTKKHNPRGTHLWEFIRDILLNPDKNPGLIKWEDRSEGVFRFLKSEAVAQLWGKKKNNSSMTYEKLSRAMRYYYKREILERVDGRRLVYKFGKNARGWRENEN
The conditions noted are these: protein: recombinant; tags: N-terminal GST; dsDNA, one strand shown. Put shortly: as §1

A further assay concerns the target SPI1 (Homo sapiens, UniProt P17947 1-270). To be noted: protein: recombinant; tags: N-terminal GST; dsDNA, one strand shown. Put shortly: as §1
The target of the next assay is SPIB (Homo sapiens, UniProt Q01892 1-262). The conditions noted are these: protein: recombinant; tags: N-terminal GST; dsDNA, one strand shown. Put shortly: as §1
A further assay concerns the target T6, ELK3 (Homo sapiens, UniProt P41970 1-407).
T6 sequence: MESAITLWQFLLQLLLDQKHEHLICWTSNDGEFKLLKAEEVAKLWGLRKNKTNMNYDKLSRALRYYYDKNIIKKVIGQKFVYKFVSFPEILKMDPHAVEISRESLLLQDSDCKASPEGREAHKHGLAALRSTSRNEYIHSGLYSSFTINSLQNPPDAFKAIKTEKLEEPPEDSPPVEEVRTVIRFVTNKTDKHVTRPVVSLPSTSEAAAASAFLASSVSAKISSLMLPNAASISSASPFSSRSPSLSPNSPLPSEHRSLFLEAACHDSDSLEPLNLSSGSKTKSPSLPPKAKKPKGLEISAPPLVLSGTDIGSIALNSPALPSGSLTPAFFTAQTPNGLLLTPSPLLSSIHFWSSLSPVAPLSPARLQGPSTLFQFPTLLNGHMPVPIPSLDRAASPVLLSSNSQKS
To be noted: protein: recombinant; tags: N-terminal GST; dsDNA, one strand shown. Put shortly: as §1

A further assay deals with T7, FEV (Homo sapiens, UniProt Q99581 1-238).
T7 sequence: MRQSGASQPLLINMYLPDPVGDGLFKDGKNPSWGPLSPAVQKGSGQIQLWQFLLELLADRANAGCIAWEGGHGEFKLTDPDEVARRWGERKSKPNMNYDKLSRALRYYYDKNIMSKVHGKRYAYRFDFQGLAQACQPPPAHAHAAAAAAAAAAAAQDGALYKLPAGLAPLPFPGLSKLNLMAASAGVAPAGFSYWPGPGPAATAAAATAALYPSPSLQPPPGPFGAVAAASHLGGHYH
The conditions noted are these: protein: recombinant; tags: N-terminal GST; dsDNA, one strand shown. In a few lines: as §1

The target in a further assay is ETV5 (Homo sapiens, UniProt P41161 1-510). To be noted: protein: recombinant; tags: N-terminal GST; dsDNA, one strand shown. Put shortly:
as §1

The target of a further assay is HSF1 (Homo sapiens, UniProt Q00613 1-529). The conditions noted are these: protein: recombinant; tags: N-terminal GST; chain copies: 3; dsDNA, one strand shown. Put shortly: as §1
The next assay deals with T8, SPIC (Homo sapiens, UniProt Q8N5J4 1-248).
T8 sequence: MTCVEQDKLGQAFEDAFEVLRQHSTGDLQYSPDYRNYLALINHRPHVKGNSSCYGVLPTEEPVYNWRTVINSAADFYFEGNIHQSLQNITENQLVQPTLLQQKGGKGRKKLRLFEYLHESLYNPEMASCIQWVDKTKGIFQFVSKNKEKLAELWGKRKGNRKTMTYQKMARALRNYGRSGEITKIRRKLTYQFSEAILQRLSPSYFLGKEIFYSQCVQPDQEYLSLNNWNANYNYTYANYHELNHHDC
To be noted: protein: recombinant; tags: N-terminal GST; dsDNA, one strand shown. Put shortly: as §1

Another assay deals with ELF4 (Homo sapiens, UniProt Q99607 1-663). To be noted: protein: recombinant; tags: N-terminal GST; dsDNA, one strand shown. Put shortly: as §1
For another assay, the target named is T9, ELK4 (Homo sapiens, UniProt P28324-2 1-405).
T9 sequence: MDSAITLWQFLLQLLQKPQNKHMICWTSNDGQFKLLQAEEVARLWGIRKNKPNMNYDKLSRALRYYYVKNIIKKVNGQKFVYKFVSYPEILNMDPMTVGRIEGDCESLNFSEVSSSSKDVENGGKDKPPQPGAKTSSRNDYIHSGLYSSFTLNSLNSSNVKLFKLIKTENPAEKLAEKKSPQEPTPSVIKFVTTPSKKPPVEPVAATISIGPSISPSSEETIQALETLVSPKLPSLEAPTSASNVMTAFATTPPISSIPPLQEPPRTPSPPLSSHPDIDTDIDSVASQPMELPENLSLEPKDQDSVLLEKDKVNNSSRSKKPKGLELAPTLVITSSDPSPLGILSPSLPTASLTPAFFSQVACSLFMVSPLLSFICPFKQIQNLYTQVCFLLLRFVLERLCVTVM
The conditions noted are these: protein: recombinant; tags: N-terminal GST; dsDNA, one strand shown. Put shortly:
as §1

Another assay addresses T10, ETV2 (Homo sapiens, UniProt O00321 1-342).
T10 sequence: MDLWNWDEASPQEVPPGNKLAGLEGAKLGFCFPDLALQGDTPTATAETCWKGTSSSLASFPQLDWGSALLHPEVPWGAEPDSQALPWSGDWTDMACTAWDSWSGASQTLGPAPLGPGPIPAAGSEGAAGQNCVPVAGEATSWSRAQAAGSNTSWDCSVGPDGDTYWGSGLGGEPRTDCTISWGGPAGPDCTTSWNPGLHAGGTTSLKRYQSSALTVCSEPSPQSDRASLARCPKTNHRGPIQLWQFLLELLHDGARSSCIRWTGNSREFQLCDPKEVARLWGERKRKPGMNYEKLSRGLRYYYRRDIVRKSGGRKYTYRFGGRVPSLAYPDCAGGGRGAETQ
To be noted: protein: recombinant; tags: N-terminal GST; dsDNA, one strand shown. Put shortly: as §1

Another assay has as its target CRX (Homo sapiens, UniProt O43186 1-299). The conditions noted are these: protein: recombinant; tags: N-terminal GST; dsDNA, one strand shown. Put shortly: as §1
A further assay has as its target ETV1 (Homo sapiens, UniProt P50549 1-477). The conditions noted are these: protein: recombinant; tags: N-terminal GST; dsDNA, one strand shown. In a few lines:
as §1

ETV1, sequence (P50549 whole entry): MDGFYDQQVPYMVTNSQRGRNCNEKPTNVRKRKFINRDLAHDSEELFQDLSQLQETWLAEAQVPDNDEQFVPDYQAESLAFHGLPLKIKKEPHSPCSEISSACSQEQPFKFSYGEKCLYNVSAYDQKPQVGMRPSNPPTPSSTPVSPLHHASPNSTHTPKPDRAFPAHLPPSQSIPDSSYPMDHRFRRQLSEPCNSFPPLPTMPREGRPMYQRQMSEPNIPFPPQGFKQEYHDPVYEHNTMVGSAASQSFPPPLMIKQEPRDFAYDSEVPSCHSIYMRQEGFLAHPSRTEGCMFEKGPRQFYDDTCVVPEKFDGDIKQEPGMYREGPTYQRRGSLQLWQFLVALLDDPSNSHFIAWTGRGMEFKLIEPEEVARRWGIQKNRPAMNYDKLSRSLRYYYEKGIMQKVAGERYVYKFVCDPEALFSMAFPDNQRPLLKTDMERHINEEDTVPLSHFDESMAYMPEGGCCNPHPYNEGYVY
HSF1, sequence (Q00613 whole entry): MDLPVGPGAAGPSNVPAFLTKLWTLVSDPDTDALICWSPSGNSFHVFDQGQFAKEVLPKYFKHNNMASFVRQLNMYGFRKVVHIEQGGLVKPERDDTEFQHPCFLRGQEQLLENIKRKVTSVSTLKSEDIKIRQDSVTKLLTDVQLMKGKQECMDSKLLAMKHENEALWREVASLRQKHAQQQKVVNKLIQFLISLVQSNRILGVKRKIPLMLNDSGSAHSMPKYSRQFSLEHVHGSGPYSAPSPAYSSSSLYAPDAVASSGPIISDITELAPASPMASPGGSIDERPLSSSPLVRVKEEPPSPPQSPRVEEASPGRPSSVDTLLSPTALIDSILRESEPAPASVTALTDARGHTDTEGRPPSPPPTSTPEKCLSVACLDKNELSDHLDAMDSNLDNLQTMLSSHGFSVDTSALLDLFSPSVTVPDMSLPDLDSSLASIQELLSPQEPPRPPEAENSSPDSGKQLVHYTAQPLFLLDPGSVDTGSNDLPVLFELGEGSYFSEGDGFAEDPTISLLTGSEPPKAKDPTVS
CRX, sequence (O43186 whole entry): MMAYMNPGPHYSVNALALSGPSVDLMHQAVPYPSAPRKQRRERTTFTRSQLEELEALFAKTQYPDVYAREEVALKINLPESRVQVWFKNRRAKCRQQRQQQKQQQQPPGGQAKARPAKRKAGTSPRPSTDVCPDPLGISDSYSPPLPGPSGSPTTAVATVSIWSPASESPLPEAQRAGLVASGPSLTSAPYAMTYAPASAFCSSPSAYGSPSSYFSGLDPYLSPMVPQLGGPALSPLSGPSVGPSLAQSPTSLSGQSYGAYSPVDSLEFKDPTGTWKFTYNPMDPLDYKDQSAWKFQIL
SPIB, sequence (Q01892 whole entry): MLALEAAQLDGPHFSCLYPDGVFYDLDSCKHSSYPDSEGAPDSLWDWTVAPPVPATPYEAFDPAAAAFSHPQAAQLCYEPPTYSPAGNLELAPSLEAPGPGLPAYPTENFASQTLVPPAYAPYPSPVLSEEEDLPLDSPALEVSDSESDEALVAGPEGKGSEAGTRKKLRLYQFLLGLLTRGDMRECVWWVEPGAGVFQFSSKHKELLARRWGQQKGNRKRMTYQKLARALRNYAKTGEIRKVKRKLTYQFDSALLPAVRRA
ELF4, sequence (Q99607 whole entry): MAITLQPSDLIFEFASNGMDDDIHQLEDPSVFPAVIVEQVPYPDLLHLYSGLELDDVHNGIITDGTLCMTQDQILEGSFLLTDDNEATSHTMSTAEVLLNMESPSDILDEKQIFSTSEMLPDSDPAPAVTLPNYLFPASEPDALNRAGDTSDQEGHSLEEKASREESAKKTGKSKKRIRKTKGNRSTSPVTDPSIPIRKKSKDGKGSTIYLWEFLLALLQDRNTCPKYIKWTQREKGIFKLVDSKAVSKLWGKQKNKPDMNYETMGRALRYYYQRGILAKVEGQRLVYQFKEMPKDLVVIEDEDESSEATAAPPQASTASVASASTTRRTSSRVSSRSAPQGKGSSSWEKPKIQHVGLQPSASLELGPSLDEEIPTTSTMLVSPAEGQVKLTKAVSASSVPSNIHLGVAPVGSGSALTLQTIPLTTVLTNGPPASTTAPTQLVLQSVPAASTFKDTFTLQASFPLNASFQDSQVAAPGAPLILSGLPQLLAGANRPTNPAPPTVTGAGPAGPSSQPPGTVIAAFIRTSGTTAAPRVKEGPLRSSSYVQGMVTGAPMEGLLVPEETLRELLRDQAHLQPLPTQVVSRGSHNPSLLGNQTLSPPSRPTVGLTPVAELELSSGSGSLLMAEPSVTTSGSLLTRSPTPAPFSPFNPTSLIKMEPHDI
ELF1, sequence (P32519 whole entry): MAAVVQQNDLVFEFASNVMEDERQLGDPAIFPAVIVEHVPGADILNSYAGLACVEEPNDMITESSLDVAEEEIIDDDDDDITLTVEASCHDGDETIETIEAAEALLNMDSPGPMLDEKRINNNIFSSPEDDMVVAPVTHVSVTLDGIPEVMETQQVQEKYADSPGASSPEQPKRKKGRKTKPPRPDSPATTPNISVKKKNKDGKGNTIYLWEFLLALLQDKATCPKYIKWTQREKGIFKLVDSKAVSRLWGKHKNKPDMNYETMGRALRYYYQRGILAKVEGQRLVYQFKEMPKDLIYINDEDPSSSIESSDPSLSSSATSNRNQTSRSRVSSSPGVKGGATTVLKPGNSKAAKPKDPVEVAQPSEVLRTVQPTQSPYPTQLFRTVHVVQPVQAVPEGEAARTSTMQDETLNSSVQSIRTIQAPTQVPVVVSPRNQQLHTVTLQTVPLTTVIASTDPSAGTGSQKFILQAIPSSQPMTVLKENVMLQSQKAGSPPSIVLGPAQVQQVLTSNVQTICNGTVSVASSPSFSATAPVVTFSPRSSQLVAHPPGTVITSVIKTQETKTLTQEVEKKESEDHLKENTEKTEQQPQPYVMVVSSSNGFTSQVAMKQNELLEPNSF
ETV5, sequence (P41161 whole entry): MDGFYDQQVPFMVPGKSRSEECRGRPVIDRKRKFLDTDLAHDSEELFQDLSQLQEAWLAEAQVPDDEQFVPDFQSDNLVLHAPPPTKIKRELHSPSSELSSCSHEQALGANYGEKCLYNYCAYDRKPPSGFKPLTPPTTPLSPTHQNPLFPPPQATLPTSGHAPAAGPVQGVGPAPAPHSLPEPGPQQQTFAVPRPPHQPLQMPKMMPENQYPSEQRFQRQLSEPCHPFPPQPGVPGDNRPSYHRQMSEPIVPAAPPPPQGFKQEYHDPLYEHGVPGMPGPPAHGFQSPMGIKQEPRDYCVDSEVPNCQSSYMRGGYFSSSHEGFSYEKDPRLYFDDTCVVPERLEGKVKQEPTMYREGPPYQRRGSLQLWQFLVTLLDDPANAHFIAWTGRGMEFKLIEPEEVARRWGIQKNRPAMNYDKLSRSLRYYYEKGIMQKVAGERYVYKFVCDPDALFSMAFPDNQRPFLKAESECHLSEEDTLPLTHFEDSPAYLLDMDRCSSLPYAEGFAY

In the case of CTCCAT, the binding signal was 1.34 fold enrichment (6-mer frequency, TF over GST control) with FLI1; 1.38 fold enrichment (6-mer frequency, TF over GST control) in the assay with ELK1; 1.31 fold enrichment (6-mer frequency, TF over GST control) with GABPA; 1.34 fold enrichment (6-mer frequency, TF over GST control) with ERG; 1.34 fold enrichment (6-mer frequency, TF over GST control) with ELF1; 1.37 fold enrichment (6-mer frequency, TF over GST control) with EHF. Besides, the binding signal was 1.32 fold enrichment (6-mer frequency, TF over GST control) in the assay with SPI1; 1.25 fold enrichment (6-mer frequency, TF over GST control) with SPIB; 1.36 fold enrichment (6-mer frequency, TF over GST control) in the assay with ELK3; 1.36 fold enrichment (6-mer frequency, TF over GST control) in the assay with FEV; 1.43 fold enrichment (6-mer frequency, TF over GST control) in the assay with ETV5; 1.21 fold enrichment (6-mer frequency, TF over GST control) with HSF1. For the same sequence, the binding signal was 1.12 fold enrichment (6-mer frequency, TF over GST control) with SPIC; 1.28 fold enrichment (6-mer frequency, TF over GST control) in the assay with ELF4; 1.4 fold enrichment (6-mer frequency, TF over GST control) in the assay with ELK4; 1.46 fold enrichment (6-mer frequency, TF over GST control) in the assay with ETV2; 1.19 fold enrichment (6-mer frequency, TF over GST control) with CRX; 1.3 fold enrichment (6-mer frequency, TF over GST control) in the assay with ETV1.

Values taken from PMC7862700, “An all-to-all approach to the identification of sequence-specific readers for epigenetic DNA modifications on cytosine”.
